The list is not random: actives were taken first. Their share in the collection is about 19%.
HT1080-NT tox: kills 2HG-producing HT-1080-NT fibrosarcoma cells | actives 1.6% (n = 360,000) | AID 686970 | Potency, µM (doses to about 46.1 µM), for the others: at the top dose activity, negative = less viability, actives largely listed as cytotoxic | HT-1080-NT fibrosarcoma viability, CellTiter-Glo ATP luminescence, 48 h;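 also: NT is the 2HG producing partner of a matched IDH1 knockdown line; potency is read from the fitted curve at half-maximal effect; 0% = DMSO-treated cells and -100% = media-only wells without cells; nearly all actives have a fitted effect of over 55% in size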
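Read-out is CellTiter-Glo luminescence after 10 minutes at room temperature, following 48 hours' compound treatment of HT-1080-NT cells (750 cells/well, RPMI, 5% FBS, 37 degrees C).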
TDP1 cell noCPT: qHTS for Inhibitors of human tyrosyl-DNA phosphodiesterase 1 (TDP1): qHTS in cells in absence of CPT | DT40 Tdp1-/- hTDP1 cells, no CPT, ATP luminescence, 48 h | Potency, µM (doses to about 46.2 µM), for inactives: at the top dose activity change, negative = growth inhibition, usual class: inhibitors | actives 15% (n = 420,000); also: potency is read from the fitted curve at half-maximal effect; nearly all actives have a fitted effect of over 55% in size
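Readout: luminescence from CellTiter-Glo after 30 min in the dark at RT. Cells: DT40 Tdp1-/- with stable hTDP1, 400/well. Exposure: compounds alone, ≥48 hr, 37 °C.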
IL1B secr inh: inhibitors of inflammasome signaling (IL-1 beta secretion); THP-1 LPS/ATP IL-1B secretion, AlphaLISA, 16 h; hits give low values; activity change, % at 57.5 µM; actives 4.7% (n = 360,000); AID 743279; in the data active = activity change below about -50%; inconclusive = mostly about -30% to -49%
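Secreted IL-1B measured by AlphaLISA bead assay after 16 h compound exposure of THP-1 cells; compounds (final up to 57.5 uM) added 1 h before LPS (250 ng/mL) and ATP (1.25 mM) stimulation; lower signal means less secretion.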
HT1080 IDH1KD tx: HT-1080 IDH1 knockdown cell toxicity (counter line); HT-1080 IDH1 knockdown viability, ATP luminescence, 48 h; Potency, µM (series often up to 46.1 µM), for inactives: at the top dose activity, negative = toxicity, usual class: cytotoxic; actives 2% (n = 360,000); AID 686971;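 also: potency is read from the fitted curve at half-maximal effect; 0% = DMSO wells and -100% = cell-free medium wells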
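In this qHTS, HT-1080 cells depleted of IDH1 are exposed for 48 h at 37 °C to compound titrations. Toxicity is scored from CellTiter-Glo luminescence, with DMSO as full viability and medium alone as none.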
ELG1 repair inh: inhibitors of ELG1-dependent DNA repair in HEK293T cells | HEK293T ELG1-luciferase reporter, luminescence, 16 h; DNA damage induced by 5-fluorouridine | actives 2.3% (n = 330,000) | Potency, µM (series often up to 46.1 µM), without a hit: at the highest dose activity change, negative = inhibition, most hits filed as inhibitors | AID 504467; also: potency is read from the fitted curve at half-maximal effect; nearly all actives have a fitted effect of over 55% in size
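Reporter activity after DNA damage by 5-fluorouridine is monitored. Compound-treated cells incubate 16 hr at 37 °C, then ONE-Glo is added for 30 min before luminescence reading.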
DT40 TDP1 CPT: growth inhibition of DT40 Tdp1-/-;hTDP1 cells with camptothecin (screen for TDP1 inhibitors). chicken DT40 Tdp1-/-;hTDP1 cells + 20 nM CPT, ATP luminescence, 48 h. Potency, µM (highest dose often 46.2 µM), inactives show at the highest dose activity change, negative = growth inhibition, hits mostly inhibitors. actives 12% (n = 420,000); also: potency is read from the fitted curve at half-maximal effect; nearly all actives have a fitted effect of over 55% in size
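Chicken DT40 Tdp1-/- cells complemented with human TDP1, 400 cells/well, exposed to compounds plus 20 nM camptothecin for at least 48 h at 37 C; viability read as ATP content by CellTiter-Glo luminescence.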
* = called active by the depositor; i = inactive; ? = inconclusive; nt = no result given; [ ] = remark or other dose. Unless noted, calls follow the shape of the dose curve; as a rule, active = well fitted curve in the direction sought with a large enough effect; inconclusive = small, poorly fitted or top-dose-only effect, or another doubt; inactive = no such curve, though single readings can be large; an effect the other way counts as inactive or inconclusive. Unless noted, % is scaled to controls: 0 for no effect and ±100 for the full control effect.

SMILES | HT1080-NT tox | TDP1 cell noCPT | IL1B secr inh | HT1080 IDH1KD tx | ELG1 repair inh | DT40 TDP1 CPT
CSCCC(NC(=O)c1ccccc1Cl)C(=O)NCCc1ccccn1 (stereo not given) | 5% | -3% | 13 | 7% | 0% | 7%
Cc1cc(Cl)ccc1NC(=O)C1CCCN1S(=O)(=O)c1ccc2c(c1)CCCC(=O)N2 (stereo not given) | nt | 8.2µM* | nt | nt | nt | 15µM*
COc1ccc(C)cc1S(=O)(=O)NCc1ccccn1 | 1% | 2% | -11 | -2% | nt | 1%
COc1ccccc1CNC(=O)C1CC(c2ccccc2F)=NO1 (stereo not given) | -3% | 5% | 5 | 2% | ? | -18%
COC(=O)c1ccc(NC(=O)CN2CCN(S(=O)(=O)c3ccc(Br)cc3)CC2)cc1 | -14% | 18µM* | 0 | -11% | 15% | ?
COC(=O)c1c(-c2ccc(OC)c(OC)c2)csc1N | 3% | -18% | 16 | -4% | ? | -20%
CC(C)c1ccc(NC(=S)NN(c2ccccc2)c2ccccc2)cc1 | -11% | 26µM* | -22 | -9% | ? | 13µM*
CCc1nnc(NC(=O)CSc2nnc(C)c(=O)n2N)s1 | 22% | 11% | 25 | 5% | 1% | 27%
CCc1cccc(C)c1Nc1c(-c2ccc(N3CCOCC3)cc2)nc2ncccn12 | nt | 23µM* | nt | nt | nt | 23µM*
COc1cccc(NC(=O)CCN2CCN(c3ccccc3F)CC2)c1 | 1% | -12% | 5 | -2% | -1% | -29%
CCOc1ccc(C(=O)NCC(=O)NNC(=O)CN(C)S(=O)(=O)c2ccc(Cl)cc2)cc1 | -2% | -3% | -2 | 11% | -1% | -2%
COc1cccc2c(=O)cc(C)n(CC(=O)Nc3ccccc3C)c12 | -10% | 15µM* | 4 | -17% | ? | ?
Cc1c(NC(=O)/C(C#N)=C/c2ccc(-c3ccccc3Cl)o2)c(=O)n(-c2ccccc2)n1C | -5% | 29µM* | -73* | -4% | ? | ?
CN(C(=O)COc1ncnc2ccccc12)C1CCCCC1 | -10% | -14% | 6 | -4% | 7% | -4%
Cc1ccc2nc3c(cc(S(=O)(=O)c4ccccc4)c(=N)n3Cc3ccco3)c(=O)n2c1 | 18% | ? | -52* | 8% | ? | -29%
CC1(C)CC=CC(COC(=O)c2ccccc2C(=O)O)C1 (stereo not given) | -3% | -25% | 14 | 13% | nt | -5%
CC(C)N(Cc1nccn1C)C(=O)c1cc(COc2ccc3ncccc3c2)on1 | ? | 10µM* | 30 | -26% | -13% | ?
CC(=O)N1c2ccccc2CCc2ccc(N)cc21 | 15% | -6% | -1 | 9% | -12% | 1%
CCn1cc(C(=O)NCc2ccccc2)c(=O)c2cc(F)c(N3CCN(C(=O)c4ccco4)CC3)cc21 | 21µM* | 9.2µM* | -64* | ? | 16µM* | 10µM*
Cc1cccc(C)c1NC(=O)CCSCCc1ccccn1 | nt | -26% | nt | nt | nt | -25%
COc1ccc2nc3oc(C(=O)Nc4cccc(C(F)(F)F)c4)cc3cc2c1 | nt | 12µM* | nt | nt | nt | 13µM*
Cc1sc2ncn(CC(=O)NCCCC(=O)N3CCN(Cc4ccc5c(c4)OCO5)CC3)c(=O)c2c1C | 4% | -16% | -6 | -16% | ? | -15%
COc1ccc(CC(=O)Nc2nc(C)cs2)cc1 | 18% | 12% | 5 | 7% | -16% | 7%
Oc1cccc(C2c3[nH]c4ccccc4c3CCN2Cc2ccc3c(c2)CCO3)c1 (stereo not given) | 21µM* | 21µM* | -93* | 23µM* | ? | ?
CS(=O)(=O)N1CCC2(CCN(Cc3nccs3)CC2)CC1 | nt | -11% | nt | nt | nt | 7%
SMILES | HT1080-NT tox | TDP1 cell noCPT | IL1B secr inh | HT1080 IDH1KD tx | ELG1 repair inh | DT40 TDP1 CPT
COc1ccccc1NC(=O)CN1C(=O)COc2ccc(S(=O)(=O)N3CCOCC3)cc21 | -1% | 1% | -7 | 10% | 3% | -19%
O=c1[nH]c(Sc2ccc([N+](=O)[O-])cc2[N+](=O)[O-])nc2ccccc12 | -15% | 13µM* | -23 | ? | nt | 3.3µM*
CCOc1cc(/C=C2\SC(=N)N(c3nccs3)C2=O)ccc1OCCN1CCOCC1 | -27% | 21µM* | -19 | ? | ? | 16µM*
CCCOc1ccc(C2C(C(=O)c3ccc(C)o3)=C(O)C(=O)N2Cc2ccco2)cc1 (stereo not given) | -1% | ? | 18 | -3% | 3% | ?
COc1ccc(NC(=O)CC2SC(N3CCOCC3)=NC2=O)cc1OC (stereo not given) | 7% | 29% | 6 | 2% | 5% | 3%
O=C(CCC1CCCN(C(=O)CC2=CCCCC2)C1)N1CCN(c2ccccn2)CC1 (stereo not given) | -1% | 16µM* | 0 | -21% | ? | ?
Cc1cc(C(=O)N/N=C/c2cc(Br)cc(Br)c2OC(=O)c2cccc(F)c2)n[nH]1 | -5% | 5.8µM* | 78 | -18% | ? | 5.8µM*
COc1ccc(S(=O)(=O)N(C)C)cc1NC(=O)CSC(C)C(=O)Nc1cc(C)on1 (stereo not given) | 4% | -10% | -9 | -2% | 11% | -5%
Cc1nn(Cc2ccccc2)c2sc(C(=O)N3CCN(Cc4ccc5c(c4)OCO5)CC3)cc12 | ? | ? | ? | ? | nt | 16µM*
O=C(NC1CCN(Cc2ccccc2)C1)c1cnn(-c2ncc3c(n2)-c2ccccc2CC3)c1C1CC1 (stereo not given) | nt | -17% | nt | nt | nt | 7%[9.04 µM]
COC(=O)CN1C(=O)[C@H]2[C@@H](c3ccc(C)o3)N3C(=O)CN(CC4CC4)C(=O)[C@@]3(C)[C@H]2C1=O | 0% | -13% | 14 | -3% | -6% | -3%
Nc1nc(Cl)c(C=O)c(N2CCCCC2)n1 | ? | -2% | -95* | ? | 23% | 0%
CCOc1ccccc1NC(=O)CSc1cn(CC(=O)N2CCCCCC2)c2ccccc12 | nt | 26µM* | nt | nt | nt | ?
CN(C)S(=O)(=O)Nc1cc(Cl)cc(Cl)c1 | 1% | ? | 44 | 16% | 14% | 18µM*
CCn1nnc2cc(C(=O)Nc3cccc(C(F)(F)F)c3)ccc21 | nt | -20% | nt | nt | nt | -3%
CCCCCCCCCc1conc1C(=O)/C=C/c1ccco1 | 3% | -13% | 1 | 2% | nt | 6%
COc1ccc(C(=O)N=C2SC3CS(=O)(=O)CC3N2c2ccc(N(C)C)cc2)cc1OC (stereo not given) | 12% | -14% | -28 | 8% | ? | -21%
